Assay results taken from PubChem BioAssay AID1240 (Sanford-Burnham Center for Chemical Genomics, 2008).
About 800 (1.6%) of roughly 50,000 compounds showed an effect of 50% or more. Shown is part of a subset that was picked to be rich in strong results.

molecular target: Bcl-2-like protein 10 (Homo sapiens) (UniProt Q9HD36); assay: TR3 peptide-Bcl-B binding displacers, biochemical primary FP assay, phenotype converters (AID 1240); conditions: GST-Bcl-B / FITC-TR3 peptide fluorescence polarization; stronger effect = higher value; compound at 3.75 mg/L;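 also: 0% = Bcl-B with tracer peptide and DMSO and 100% = tracer peptide lacking Bcl-B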
Sequence (Q9HD36 whole entry, looked up): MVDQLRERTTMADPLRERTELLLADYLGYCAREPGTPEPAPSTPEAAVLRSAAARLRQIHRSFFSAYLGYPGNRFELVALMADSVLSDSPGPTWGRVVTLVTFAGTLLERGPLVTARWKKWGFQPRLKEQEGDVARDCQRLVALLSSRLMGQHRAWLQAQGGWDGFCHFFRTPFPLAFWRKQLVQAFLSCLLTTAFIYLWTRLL

Row | SMILES | displacement [%]
1 | CCN(CC)c1ccc(NC(=O)c2ccc(Br)cc2)cc1 | 9.2
2 | COc1cccc(C(=O)Nc2cc(-c3nc4ccccc4o3)ccc2OC)c1 | -29.6
3 | N#C/C(=C\c1ccc(O)cc1)c1nc(-c2ccc(-c3ccccc3)cc2)cs1 | 21.6
4 | O=C1/C(=C/c2cccc([N+](=O)[O-])c2)SC(=S)N1C1CCS(=O)(=O)C1 (centres undefined) | 2.2
5 | CC1CCN(Cc2c(O)ccc3c4c(c(=O)oc23)CCC4)CC1 | 12.8
6 | Cc1cc(C)c2nc3s/c(=C\c4ccc([N+](=O)[O-])cc4)c(=O)n3c2c1 | -6.3
7 | Cc1ccc(NCC(=O)N/N=C\c2ccc(OCc3ccccc3)cc2)cc1 | 6.5
8 | Cc1csc(-c2cc3ccc(OCc4c(F)c(F)c(F)c(F)c4F)cc3oc2=O)n1 | 6.9
9 | CC1CCC2(CC1)C(C#N)=C(SCC(N)=O)NC(=O)C2C#N (centres undefined) | -7.2
10 | Cc1cc([N+](=O)[O-])ccc1-c1ccc(C(=O)Nc2ccc(Cl)cc2)o1 | 45.8
11 | Cc1cc(NS(=O)(=O)c2ccc(N/C=C/C(=O)c3cccs3)cc2)nc(C)n1 | 2.1
12 | Cc1ccc(/C(=N\S(=O)(=O)c2cccc([N+](=O)[O-])c2)Nc2ccccc2)cc1 | 13.2
13 | O=C1c2ccccc2-c2onc3ccc(N4CCCCC4)c1c23 | 145
14 | NC1=NC(=O)/C(=C/c2ccc(Br)cc2)S1 | 3.7
15 | Cc1cc(C)cc(CC2CC(=O)N(c3ccc(Br)cc3)C2=O)c1 (centres undefined) | -8
16 | CCc1ccc(NC(=O)C(=O)NCCCO)cc1 | 5
17 | COC(=O)C(Cc1ccccc1)NC(=O)CCN1C(=O)c2cccc3cccc(c23)C1=O (centres undefined) | 15
18 | COc1cc(/C=C(\C#N)c2nc3ccc(C)cc3[nH]2)cc(OC)c1OC(C)=O | -4.6
19 | O=C(Nc1ccc(O)c(-c2nc3ccccc3o2)c1)c1cc2ccccc2o1 | -10.8
20 | O=C(c1ccc(Cl)cc1Cl)N1CCN(c2nc3ccc([N+](=O)[O-])cc3s2)CC1 | 100
21 | COc1ccccc1/C=C1/SC(=O)N(CNc2cccc(Cl)c2)C1=O | 9.1
22 | Cc1ccc(NC(=O)c2cnn(-c3ccccc3)c2NC(=O)c2ccccc2Cl)cc1C | 3.3
23 | c1ccc(-c2cc(-c3cc(-c4ccccc4)on3)no2)cc1 | 2.6
24 | COc1cc(NC(=O)c2cc(-c3cccs3)nc3ccccc23)c(OC)cc1Cl | 55.2
25 | CNC(=O)c1c(-c2ccccc2)oc2ccc(O)cc12 | 10.3

Row | SMILES | displacement [%]
26 | CCN(CC)c1ccc(NC(=O)COc2ccc(OC)cc2)cc1 | -5
27 | COc1cccc(NC(=O)CCN2C(=O)/C(=C/c3ccc(C)cc3)SC2=S)c1 | 39.1
28 | Oc1cc(OCc2ccccc2Cl)ccc1-c1[nH]ncc1-c1ccccc1 | 77.4
29 | O=C(Nc1ccc(Br)cc1)C1C(c2ccccc2)=C1c1ccccc1 | -6.7
30 | COc1ccc(OCC(O)Cn2c(C)nc3ccccc32)cc1 (centres undefined) | -22.4
31 | Clc1ccc(-c2noc(CCc3ccccc3)n2)cc1 | 13.2
32 | Cc1cccc(OCCOc2ccccc2/C=C2/SC(=S)N(C)C2=O)c1 | -0.4
33 | O=C(Nc1ccc(Nc2ccccc2)cc1)c1ccc(Cl)cc1Cl | -13.5
34 | CC(=O)Nc1ccc(-c2nc3ccc(C)cc3s2)cc1 | -3.9
35 | O=C(Nc1nc(-c2ccc(Cl)cc2)cs1)c1ccc(S(=O)(=O)N2CCCCC2)cc1 | -9.5
36 | O=C(CCN1C(=O)/C(=C/c2cccs2)SC1=S)Nc1ccc(F)cc1 | 10.6
37 | COc1ccc(C(=O)CN2CCN(CCN3C(=O)c4cccc5cccc(c45)C3=O)CC2)cc1 | 9.4
38 | CCOc1ccc(N2C(=O)S/C(=C\c3ccc(OC)cc3)C2=O)cc1 | 13.2
39 | COc1ccccc1NC(=O)c1ccc(Oc2ccc(C(=O)Nc3ccccc3OC)cc2)cc1 | -1.8
40 | Cc1ccc(C=C2C(=O)NC(=O)N(c3cccc(Cl)c3)C2=O)s1 | 87.1
41 | CN1C(=O)/C(=C\c2ccccc2OCCOc2ccc(Br)cc2)SC1=S | 2.3
42 | O=C1S/C(=C/c2ccc(-c3ccc([N+](=O)[O-])cc3Cl)o2)C(=O)N1c1ccccc1 | 47.4
43 | O=C(Nc1cccnc1)c1ccc(-c2ccccc2[N+](=O)[O-])o1 | 48.4
44 | CC(=O)NC1=NC(=O)/C(=C\c2ccc(N(C)C)c(Br)c2)S1 | -39.2
45 | CCCC(=O)Nc1ccc(-c2nc3cc(C)c(C)cc3o2)c(O)c1 | 96.8
46 | O=C(CSCC(=O)Nc1cccc(C(F)(F)F)c1)Nc1ccccc1 | -10.4
47 | Cc1ccc(C(=O)Nc2ccc(S(=O)(=O)N3CCc4ccccc43)cc2)cc1 | 1.6
48 | COc1cc(/C=C2/SC(=S)N(C)C2=O)cc(Br)c1OCCOc1ccccc1C | -2
49 | O=C1C(=Cc2ccc(Sc3ccccc3)o2)C(=O)c2ccccc21 | 163
50 | Cc1ccc(S(=O)(=O)Nc2ccccc2C(O)C[N+](=O)[O-])cc1 (centres undefined) | -4.2

Row | SMILES | displacement [%]
51 | Cc1ccc(NC(=O)c2cc3cc([N+](=O)[O-])ccc3oc2=O)cc1 | 13.5
52 | CCN(CC)CCN1C(=O)C(O)=C(C(=O)/C=C/c2ccccc2)C1c1ccccc1[N+](=O)[O-] (centres undefined) | 3.2
53 | Cc1ccc(/C=C2\SC(=S)N(c3ccc(C)c(C)c3)C2=O)o1 | 14.9
54 | Cc1ccc(OCC(=O)O/N=C(\N)Cc2ccc([N+](=O)[O-])cc2)c(C)c1 | 5.9
55 | Cc1cccc(OCC(=O)Nc2ccccc2Cl)c1C | -1.5
56 | CCOC(=O)C1=C(C)N=c2s/c(=C\c3ccc(O)c(OC)c3)c(=O)n2C1c1ccc(C)cc1 (centres undefined) | 98.4
57 | CC(=NCCc1ccccc1)c1c(C(F)(F)F)[nH]n(-c2nc3ccccc3s2)c1=O | -8.3
58 | O=C(O)c1ccc(-c2ccc(/C=C3/SC(=O)N(c4ccccc4)C3=O)o2)cc1 | 27.7
59 | COc1cc2nnc(/C=C/C(C)=O)c(-c3ccc(C)o3)c2cc1OC | 48
60 | CCOc1ccc(N2COc3ccc4ccccc4c3C2)cc1 | 9.1
61 | COc1cc(OC)c(C=Nc2ccccc2C(=O)Nc2ccccc2)cc1Br | -6
62 | Cc1ccc(-c2csc(-c3cc4cc([N+](=O)[O-])ccc4oc3=O)n2)cc1 | -7.9
63 | CCOc1ccc(-c2cc(OCC)c3c(C)oc(C)c3c(=[O+]CC)c2)cc1 | 2.4
64 | COc1cc(C=C2C(=O)NC(=O)NC2=O)ccc1OCCO | -2.4
65 | Cc1c(Cl)cccc1NC1C=CS(=O)(=O)C1 (centres undefined) | 14
66 | Cc1cc(C)cc(OCC(=O)N2CCN(c3ccc([N+](=O)[O-])cc3)CC2)c1 | -3.5
67 | CC1CCc2c(sc(NC(=O)/C=C/c3ccccc3)c2C(N)=O)C1 (centres undefined) | 10.5
68 | CCOC(=O)NC12CC3CC(C1)CC(C(F)(F)F)(C3)C2 | 3.2
69 | Cc1ccc(OCc2nnc(NC(=O)Nc3cccc(Cl)c3)s2)cc1C | 14.2
70 | O=C1NC(=S)N/C1=C/c1ccc(Oc2ccc(C(F)(F)F)cc2[N+](=O)[O-])c(Cl)c1 | 88.3
71 | O=C1CS/C(=N/N=C/c2ccc3c(c2)OCO3)N1 | -8.7
72 | O=C(/C=C/c1cccc(C(F)(F)F)c1)Nc1ccccc1[N+](=O)[O-] | 7
73 | O=C1C(=C/C=C/c2ccccc2)C(=O)c2ccccc21 | 75
74 | C=CCOc1ccc(/C=C2/C(=O)NN(c3ccc(C)c(Cl)c3)C2=O)cc1OC | 15.5
75 | Cc1cccc(NC(=O)C2C(C(=O)O)C3C=CC2C32CC2)c1 (centres undefined) | -1.1

Row | SMILES | displacement [%]
76 | CCCCOc1cc2oc(=O)c(CC)c(C)c2cc1CC | 0.2
77 | O=C1/C(=C/C=C/c2ccccc2)SC(=S)N1C1CCS(=O)(=O)C1 (centres undefined) | 56.9
78 | O=C(CC1S/C(=N\N=C\c2cccs2)NC1=O)Nc1ccc(Cl)c(Cl)c1 (centres undefined) | 7.8
79 | Cc1ccc(C)c(NC(=O)c2c(-c3ccccc3Cl)noc2C)c1 | 9.9
80 | O=c1cc(=O)n(-c2ccccc2)c2ccccc12 | -0.3
81 | COc1ccc(-c2cc(C(=O)Nc3nc4ccc(S(C)(=O)=O)cc4s3)c3ccccc3n2)cc1OC | 5
82 | COc1cc(Br)c(/C=c2/sc3nc4ccccc4n3c2=O)cc1OC | 132
83 | O=C(O)CCCCCN1C(=O)C(O)=C(C(=O)/C=C/c2ccccc2)C1c1ccc([N+](=O)[O-])cc1 (centres undefined) | -4.6
84 | Cc1ccc(N2C(=O)NC(=O)/C(=C/c3cccc(Cl)c3)C2=O)cc1 | -8.8
85 | NC1=NC(=O)/C(=C\c2ccccc2Cl)S1 | 13.2
86 | O=C(CCN1C(=O)/C(=C/c2ccc(F)cc2)SC1=S)Nc1cc([N+](=O)[O-])ccc1O | 25.6
87 | O=C1CCCc2oc3ccc(NS(=O)(=O)c4ccccc4)cc3c21 | 2.5
88 | COC(=O)COc1ccc2c(=O)c(Oc3ccc(C(C)(C)C)cc3)coc2c1 | 8
89 | COc1ccc(Br)cc1/C=C/C(=O)Nc1ccc(C)cc1[N+](=O)[O-] | 87.4
90 | CN1CCN(C(=O)C(=O)Nc2cccc3ccccc23)CC1 | -2.6
91 | O=c1c2c(nc3cc(-c4ccc(Cl)cc4)[nH]n13)CCS2 | 115
92 | COc1ccccc1/C=C1\SC(=S)N(C2CCS(=O)(=O)C2)C1=O (centres undefined) | 137
93 | O=C(N/N=C/c1cccs1)C1CC(=O)N(c2ccccc2)C1 (centres undefined) | 25
94 | NC(=S)N/N=C/c1cccn1-c1ccc([N+](=O)[O-])cc1 | -1
95 | COc1cc(/C=C2\C=C(c3ccc(Br)cc3)OC2=O)c([N+](=O)[O-])cc1OC | 55
96 | COc1ccc(S(=O)(=O)Nn2cnnc2)cc1 | -1
97 | COc1ccc(C(=O)Oc2ccc(/C=C3\SC(N)=NC3=O)cc2)cc1 | 10.1
98 | Cc1ccsc1/C=C(\C#N)c1nc(-c2ccc3c(c2)OCO3)cs1 | -27
99 | COC(=O)c1ccc(NC(=S)NC(=O)/C=C/c2ccc(Br)cc2)cc1 | 13.2
